According to PubChem BioAssay:
Activity calls are given as the source filed them.

How the values were obtained:
[1] = A549 cell viability effects, profiling panel, calcein-AM fluorescence, 48 h, basal (AID 1162); settings: higher = more signal
[2] = adipocyte viability effects, profiling panel, cell-based, 3T3-L1 adipocytes, calcein-AM fluorescence, 48 h, basal (AID 1163); settings: 3T3-L1 adipocytes viability, higher = more signal
[3] = HepG2 cell viability effects, profiling panel, calcein-AM fluorescence, 48 h, basal (AID 1164); settings: higher = more signal
[4] = MM1S cell viability effects, profiling panel, calcein-AM fluorescence, 48 h, basal (AID 1165); settings: higher = more signal;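 also: viability of MM1S multiple myeloma cells under basal unstimulated conditions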
[5] = basal RPMI8226 viability, no added stimulus, profiling panel, cell-based, calcein-AM fluorescence, 48 h, PK04 Diversity Set (AID 1166); settings: RPMI8226 myeloma viability, higher = more signal;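 also: cells grown under basal conditions without added stimulus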
[6] = basal HepG2 mitochondrial membrane potential changes, profiling panel, cell-based, JC-1 fluorescence, 24 h, 100 nL compound (AID 1167); settings: higher = more signal
[7] = basal 3T3-L1 adipocyte mitochondrial potential changes, profiling panel, cell-based, JC-1 fluorescence, 3T3-L1 adipocytes, 24 h, 100 nL compound (AID 1168); settings: JC-1 mitochondrial fluorescence, higher = more signal, called active from +8 up or from −8 down
[8] = basal RPMI8226 mitochondrial membrane potential changes, profiling panel, cell-based, JC-1 fluorescence, 24 h, 100 nL compound (AID 1169); settings: RPMI8226 myeloma, JC-1 mitochondrial potential fluorescence, higher = more signal
[9] = basal MM1S mitochondrial membrane potential changes, profiling panel, cell-based, JC-1 fluorescence, 24 h, 100 nL compound (AID 1170); settings: higher = more signal
[10] = A549 lung cancer cell viability effects, profiling panel, resazurin fluorescence, 24 h, PK04 Diversity Set (AID 1171); settings: higher = more signal, called active from +8 up or from −8 down
Also: test concentration not given here.

SMILES | z-score [1] | z-score [2] | z-score [3] | z-score [4] | z-score [5] | z-score [6] | z-score [7] | z-score [8] | z-score [9] | z-score [10]
CC(=O)N1CC2(CC2)CC1c1ccccc1 (stereo not given) | -1.64 | 0.334 | -1.34 | -0.386 | -1.14 | -1.15 | -1.86 (inactive) | 0.0805 | 0.359 | -0.714 (inactive)
C=C(/C(=C/C[C@H](OC(C)=O)c1ccc(CO)o1)c1cnc2ccccc2c1)C(C)C | -0.166 | 0.283 | -0.7 | -1.36 | -1.47 | -1.36 | -0.524 (inactive) | 0.867 | 0.246 | 0.643 (inactive)
O=C1O[C@@H](c2ccccc2)[C@@H](c2ccccc2)N2[C@@H](c3ccc(O)cc3)[C@]3(C(=O)Nc4ccc(C#CCCO)cc43)[C@@H](C(=O)N3CCN(c4ncccn4)CC3)[C@H]12 | -0.716 | -0.0773 | 0.0219 | 0.441 | 0.1 | -1.95 | -0.252 (inactive) | -0.681 | -0.425 | 0.378 (inactive)
NC(=O)NCC#Cc1ccc2c(c1)[C@]1(C(=O)N2)[C@H](c2ccccc2OCCO)N2[C@H](c3ccccc3)[C@H](c3ccccc3)OC(=O)[C@H]2[C@@H]1C(=O)NC[C@H](O)c1ccccc1 | 1.2 | 0.37 | -0.13 | 0.493 | 0.865 | -0.159 | 0.43 (inactive) | 0.208 | 0.359 | 0.635 (inactive)
COC(=O)[C@@H]1N=C(c2ccc(OCCCO)cc2)O[C@@H]1C | 0.0963 | -0.317 | 0.958 | 0.916 | -0.086 | 0.5 | 0.797 (inactive) | -0.155 | -1 | -0.155 (inactive)
CN1C(=O)C2C=CC(C(O)c3cccn3C)N(Nc3ccc([N+](=O)[O-])cc3[N+](=O)[O-])C2C1=O (stereo not given) | -0.49 | -1.35 | -0.678 | -2.1 | 0.16 | -1.58 | -1.16 (inactive) | 0.647 | -0.0962 | -1.03 (inactive)
N[C@@H](Cc1ccccc1)C(=O)NCc1cn(Cc2ccccc2)nn1 | 0.322 | 0.0811 | -0.256 | -0.0838 | -1.11 | 0.178 | -0.0638 (inactive) | 0.556 | 0.919 | 0.825 (inactive)
COc1cc2c(cc1O)C(c1ccc(CN3CCCC3)cc1)N(Cc1cc3c(cc1Br)OCO3)CC2 (stereo not given) | -0.717 | -0.564 | -0.341 | -3.17 | 0.173 | 1.21 | 0.144 (inactive) | -0.398 | -1.29 | 0.694 (inactive)
CCCN1C(=O)[C@]2(Cc3ccccc31)N=C(c1ccc(OCCCO)cc1)O[C@@H]2c1ccccc1 | -1.29 | 1.07 | -1.46 | -1.6 | -4.4 | -0.29 | -0.906 (inactive) | -1.17 | 0.278 | -1.6 (inactive)
[N-]=[N+]=Nc1ccccc1[C@H]1OC(c2ccc(OCCCO)cc2)=N[C@@]1(Cc1ccccc1)C(=O)NCCN1CCOCC1 | -0.449 | 0.91 | -1.21 | -2 | -3.41 | 2.36 | 1.83 (inactive) | -1.06 | -0.638 | -2 (inactive)
COCC(=C=CC[C@H](O)c1ccc(CO)o1)CCO | 0.0135 | -0.651 | 0.676 | -0.558 | 0.368 | -0.649 | -0.0348 (inactive) | -0.495 | 0.363 | -0.0239 (inactive)
COc1cccc(C)c1NC(=O)O[C@H]1[C@H](OC(=O)Nc2ccc3c(c2)OCO3)[C@@H](OC(=O)Nc2ccc3c(c2)OCO3)[C@@H](OC)O[C@@H]1CO | -0.551 | -0.271 | -1.28 | -2.27 | -0.815 | -0.445 | 0.925 (inactive) | -0.863 | -0.0492 | -0.315 (inactive)
COc1ccc([Si](C)(C)[C@H]2[C@H](CC(=O)N3CCC[C@H]3CO)O[C@@]3(C(=O)N(Cc4ccc(N5CCOC5=O)cc4)c4ccccc43)[C@@H]2C)cc1 | -0.585 | 0.722 | -0.557 | -2.27 | -3.98 | 2.41 | 0.388 (inactive) | -1.06 | -0.325 | 0.0083 (inactive)
O=C1O[C@@H](c2ccccc2)[C@@H](c2ccccc2)N2[C@@H](c3ccc(OCCO)cc3)[C@]3(C(=O)Nc4ccc(C#CC5=CCCCC5)cc43)[C@@H](C(=O)NC[C@H](O)c3ccccc3)[C@H]12 | 0.152 | 1.49 | 0.348 | 0.0056 | -2.81 | -1.93 | -0.106 (inactive) | -0.875 | -1.24 | -0.956 (inactive)
NC(=O)[C@H]1[C@@H]2C(=O)O[C@@H](c3ccccc3)[C@@H](c3ccccc3)N2[C@@H](c2ccc(OCCO)cc2)[C@]12C(=O)Nc1ccc(C#CCCO)cc12 | 0.0067 | 0.272 | 0.456 | 0.227 | 0.167 | -0.202 | -0.383 (inactive) | -0.398 | -1.18 | -0.0196 (inactive)
CC(CO)N1C(=O)[C@]2(C)C3C(=O)OCCC/C=C\[C@H]3OC23C=CCN(c2ccc(Cl)cc2)C(=O)[C@@H]13 (stereo not given in full) | 0.592 | -0.329 | 0.94 | 1.77 | 0.202 | 1.19 | 0.204 (inactive) | -0.765 | -0.302 | -0.0794 (inactive)
CC(C)C(CO)N1C(=O)[C@@H]2[C@H]3C(=O)OCC=C[C@H]3OC23C=CCN(c2ccc(Cl)cc2)C(=O)[C@@H]13 (stereo not given in full) | -0.713 | 0.556 | 0.813 | 1.04 | -0.356 | 0.465 | 0.959 (inactive) | -0.212 | 0.497 | 0.504 (inactive)
CO[C@H]1O[C@H](CO)[C@@H](OC(=O)Nc2ccc(Br)cc2)[C@@H]2OC(=O)[C@@H](Cc3ccccc3)C/C=C/C[C@H](Cc3ccccc3)C(=O)O[C@@H]12 | 0.468 | 0.424 | -1.35 | -1.41 | -3.32 | 0.125 | 2.12 (inactive) | -1.19 | -0.241 | -3.17 (inactive)
COC(=O)[C@@]1(Cc2ccccc2)[C@H]2c3cc(C(=O)N(C)C)n(Cc4ccc(C)o4)c3C[C@H]2CN1C(=O)c1ccccc1 | -2.02 | 0.827 | -0.735 | -1.01 | -3.69 | 0.598 | -2.61 (inactive) | -0.951 | -1.88 | -1.42 (inactive)
CC(C)C(CO)N1C(=O)[C@@H]2C3C(=O)OCCC/C=C\[C@H]3OC23C=CCN(Cn2nnc4ccccc42)C(=O)[C@@H]13 (stereo not given in full) | 0.225 | 0.0251 | 0.0343 | 1 | -0.224 | -0.45 | -0.529 (inactive) | -0.0779 | -0.165 | 0.173 (inactive)
CCOC(=O)C[C@H]1[C@H](OC(=O)c2ccccc2-c2ccccc2)[C@@H](NC(=O)c2ccc3ccccc3c2)c2cc(OCCCO)ccc2N1C(=O)c1ccccc1 | 0.065 | 0.257 | -0.336 | -0.306 | -0.604 | 0.579 | 0.633 (inactive) | -0.25 | 0.171 | -0.385 (inactive)
COCC(=C=CC[C@H](O)c1ccccc1OCCO)C[C@H](O)c1ccccn1 | 1.12 | 0.381 | 0.781 | 0.943 | 0.139 | 1.01 | -0.443 (inactive) | -0.471 | -1.09 | -0.0836 (inactive)
CN1C2C=C(CCCO)C(C3C(=O)N(C(N)=O)C(=O)C32)C1C1CC1 (stereo not given) | 0.0701 | -0.0683 | 0.592 | 0.0641 | -0.952 | -0.486 | 0.0295 (inactive) | 0.192 | 0.238 | -0.513 (inactive)
C=CCN1C(=O)[C@]2(CCS(=O)(=O)c3ccccc3)N=C(c3ccc(OCCCO)cc3)O[C@@H]2c2ccccc21 | 0.776 | 0.142 | 0.504 | -0.0236 | 0.716 | 0.452 | 1.42 (inactive) | -0.156 | 0.615 | -2.52 (inactive)
Cc1ccc(S[C@]2(C(=O)NCc3ccccc3)CC(=O)N(C3CCCCC3)[C@@H]2c2ccc(CO)cc2I)cc1 | -0.0709 | 0.183 | 0.398 | -1.93 | -3.39 | 0.521 | 0.97 (inactive) | -0.464 | -1.62 | -0.99 (inactive)
[N-]=[N+]=Nc1ccccc1[C@@H]1OC(c2ccc(OCCCO)cc2)=N[C@]1(Cc1ccccc1)C(=O)N1CCCCC1 | -0.523 | -0.0528 | -0.822 | -2.91 | -4.32 | 0.408 | 1.87 (inactive) | -1.17 | -2.19 | -1.61 (inactive)
